# Data taken from PubChem BioAssay.
# Inconclusive results are not listed. Calls of active or inactive are those of the source. Unless noted, no stated cut-off is given here; in the data, active means inhibition above about 30%; inactive means the rest.
# Key:
# [1] = reducers of endogenous Her2 protein level, primary screen, SKBR3 breast tumor cells, AlphaScreen, ATP viability (AID 461;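 active means Her2 level under about 52% in both replicate screens, with viability over 70% of control, limit read from the data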;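 on Her2 level: lower value means less Her2 protein in the cells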;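 on viability: percent of carrier control wells set as 100% viability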); conditions: 18-24 h, measured here: SKBR3 viability, ATP luminescence, at 10 µM
# [2] = target: Receptor tyrosine-protein kinase erbB-2 (Homo sapiens) (UniProt P04626); test: as above; conditions: 18-24 h, at 10 µM, stronger effect = lower value
# Chain of Receptor tyrosine-protein kinase erbB-2 (Homo sapiens) (P04626 whole entry, looked up): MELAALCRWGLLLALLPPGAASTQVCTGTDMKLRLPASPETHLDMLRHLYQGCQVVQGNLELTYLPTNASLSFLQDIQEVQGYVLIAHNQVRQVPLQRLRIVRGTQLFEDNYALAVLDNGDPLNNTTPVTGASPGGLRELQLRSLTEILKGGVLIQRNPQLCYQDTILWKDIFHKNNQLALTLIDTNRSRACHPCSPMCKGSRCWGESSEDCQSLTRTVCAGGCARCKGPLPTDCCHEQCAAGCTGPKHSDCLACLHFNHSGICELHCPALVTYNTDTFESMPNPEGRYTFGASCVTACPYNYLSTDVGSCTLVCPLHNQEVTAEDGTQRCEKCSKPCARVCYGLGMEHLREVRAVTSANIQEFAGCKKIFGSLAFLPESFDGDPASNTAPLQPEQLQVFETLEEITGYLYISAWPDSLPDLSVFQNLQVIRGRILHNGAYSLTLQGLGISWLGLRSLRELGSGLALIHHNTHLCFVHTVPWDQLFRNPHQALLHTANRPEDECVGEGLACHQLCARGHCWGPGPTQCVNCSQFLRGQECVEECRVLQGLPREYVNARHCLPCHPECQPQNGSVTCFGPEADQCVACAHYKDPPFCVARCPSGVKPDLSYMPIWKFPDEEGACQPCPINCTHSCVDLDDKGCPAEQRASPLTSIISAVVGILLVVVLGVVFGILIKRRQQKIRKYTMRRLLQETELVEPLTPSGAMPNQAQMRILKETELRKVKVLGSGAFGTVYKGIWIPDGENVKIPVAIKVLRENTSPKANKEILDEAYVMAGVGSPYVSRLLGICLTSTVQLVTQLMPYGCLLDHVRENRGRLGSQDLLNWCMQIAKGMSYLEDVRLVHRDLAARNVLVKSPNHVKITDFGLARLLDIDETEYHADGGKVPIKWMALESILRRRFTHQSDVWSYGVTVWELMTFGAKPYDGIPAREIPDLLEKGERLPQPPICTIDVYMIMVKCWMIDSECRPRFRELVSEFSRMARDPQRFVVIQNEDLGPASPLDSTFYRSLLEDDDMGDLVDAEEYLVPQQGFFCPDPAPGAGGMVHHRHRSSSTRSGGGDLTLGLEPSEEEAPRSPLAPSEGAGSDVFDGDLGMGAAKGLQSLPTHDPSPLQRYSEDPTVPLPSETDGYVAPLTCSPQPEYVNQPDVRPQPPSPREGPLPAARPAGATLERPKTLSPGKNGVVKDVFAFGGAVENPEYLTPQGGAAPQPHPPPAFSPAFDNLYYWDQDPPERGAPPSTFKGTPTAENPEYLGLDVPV
# [3] = SK-BR-3 cell growth inhibitors, pilot screen, 24 h, human (AID 572;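 active means viability at or below 10% of carrier control in both of two separate runs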;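 further: compound exposure lasted between 18 and 24 h rather than exactly 24 h; 100% = carrier-treated control wells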); conditions: SK-BR-3 viability, CellTiter-Glo luminescence, at 10 µM, stronger effect = lower value
# [4] = HUVEC growth inhibition – cell-based, human, primary screen (AID 575;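 active means viability at or below 30% in both replicate assays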;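 further: 100% = median of untreated cell wells with 0.1% DMSO on each plate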); conditions: HUVEC proliferation, CellTiter-Glo luminescence, 72 h; at 10 µM; stronger effect = lower value
# [5] = growth inhibitors of H69AR lung tumor, primary screen, human, duplicate replicates (AID 580;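 active means viability at or under a set limit in both replicates, limit being median viability minus 3 SD, cut at about 48% in these data, passing the limit was not always enough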;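 further: 100% = mean luminescence of untreated wells and 0% = no signal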); conditions: H69AR lung tumor cells viability, ATP luminescence, 72 h; at 10 µM; stronger effect = lower value
# [6] = reversal of MRP1-mediated doxorubicin resistance, pilot screen, H69AR cells, doxorubicin co-treatment (AID 601;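 active means viability loss from added drug above about 55%, and viability with drug at most 40%, in both replicates, limit read from the data, passing the limit was not always enough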); conditions: CellTiter-Glo, 72 h, at 10 µM; for differential viability (reversal): stronger effect = higher value
# [7] = 384-well plate pilot, post-Golgi transport modulator project, inhibition of yeast transport mutant growth (AID 636; in the data active means inhibition above about 31%); conditions: absorbance 615 nm, about 18 h, stronger effect = higher value
# [8] = growth suppression of yeast trafficking mutant, preliminary HTS, modulators of trafficking downstream of Golgi apparatus project, 1536-format plate, OD 615 nm (AID 637); conditions: yeast transport mutant growth, absorbance 615 nm, 18 h; stronger effect = higher value
# [9] = OD615 S. cerevisiae growth inhibition, permissive medium, pilot counter-assay, permissive growth control for S. cerevisiae lifespan shortening project (AID 705;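 active means growth inhibition above 25% in both replicates, a cutoff set 3 SD above the mean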); conditions: OD615, 24 h, at 10 µM, stronger effect = higher value
# [10] = Restrictive medium S. cerevisiae growth inhibition, OD615, pilot screen of yeast lifespan reduction project, restrictive growth control (AID 706;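 active means growth inhibition above a set limit, 3 SD over mean compound inhibition, in both replicates, cut at about 43% in these data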;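 further: modified DeaD lifespan yeast strain shifted to restrictive glucose medium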); conditions: OD615, 48 h, at 10 µM, stronger effect = higher value
# [11] = viability gain of MRP-1-high H69AR cells under doxorubicin, pilot screen, MRP-1 activator project, CellTiter-Glo, duplicate (AID 807;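 active means viability increase at or above a cutoff of the median across tested compounds plus 3 SD, cut at about 8.5% in these data, passing the limit was not always enough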;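 further: compound pretreatment 18-22 h then 72 h combined with doxorubicin; 0% = doxorubicin alone and 100% = vehicle without doxorubicin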); conditions: H69AR viability with doxorubicin, CellTiter-Glo luminescence; at 10 µM; stronger effect = higher value
# [12] = growth suppression of beta-catenin knockout HCT116, pilot screen, human colon tumor cells (AID 823;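 active means cell viability at or below a set limit in both duplicate runs, the limit being the all-compound median minus 4 SD, cut at about 23% in these data, passing the limit was not always enough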;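 further: 0% = wells killed by 20 µM Hyamine and 100% = untreated DMSO cell wells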); conditions: CellTiter-Glo, 60 h, at 10 µM, stronger effect = lower value
# [13] = growth suppression of PTEN-deleted HCT116, pilot screen, cell-based, HCT116 clonal line, CellTiter-Glo (AID 824;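 active means viability at or below 27.92% in each of two runs, the all-compound median minus 4 SD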;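 further: 0% = 20 µM Hyamine control and 100% = vehicle cell control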); conditions: 60 h, at 10 µM, stronger effect = lower value
# [14] = inhibitors of the yeast RAM network, pilot screen, dse1pr::URA3 reporter, 5-FOA selection (AID 869;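 active means inhibition over a set limit, the all-compound mean plus 3 SD, in both replicate runs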;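 further: 0% = DMSO wells with no growth and 100% = 10 µM 1-NA-PP1 with full growth; RAM network block rescues cells from 5-FOA so hits raise OD615 growth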); conditions: S. cerevisiae dse1pr::URA3 5-FOA growth, OD615, 2 d; at 10 µM; stronger effect = higher value; strain carries analog-sensitive mutant Cbk1 kinase
# [15] = RAM signaling pathway blockade in yeast – S. cerevisiae, Pdr1DBD-CYC8 efflux-inhibited sensitized strain, primary screen (AID 1298;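 active means RAM network inhibition above 8.4% in each of two replicates, 3 SD over the compound average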;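 further: 0% = DMSO untreated cells without growth and 100% = 10 µM 1-NA-PP1 full growth; higher means more yeast growth rescued from 5-FOA killing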); conditions: S. cerevisiae cbk1-as DSE1-URA3 strain, 5-FOA growth OD615, 2 d; at 50 µM; stronger effect = higher value
# [16] = H69AR cells + 2 uM doxorubicin, measured here: viability with 2 uM doxorubicin, stronger effect = lower value
# [17] = H69AR cells, compound alone cytotoxicity
Compound,viability [1],Her2 level [2],viability [3],viability [4],viability [5],differential viability (reversal) ([6]; H69AR cells + 2 uM doxorubicin),"viability [6, 16]","viability [6, 17]",inhibition [7],inhibition [8],growth inhibition [9],growth inhibition [10],viability increase [11],viability [12],viability [13],inhibition [14],RAM network inhibition [15]
COc1ccc(C(=O)c2ccc(OC)c(N)c2)cc1N,119%,86% (inactive),119% (inactive),49% (inactive),16.9% (active),-46.3% (inactive),63.2%,16.9%,1.3% (inactive),-1.31% (inactive),-20% (inactive),-17.8% (inactive),-6.12% (inactive),15.2% (active),17% (active),2.53% (inactive),2.22% (inactive)
CCN1CCN(C(c2cccs2)C(C)NC(=O)c2ccccc2)CC1 (stereo not given),92%,88% (inactive),92% (inactive),104% (inactive),87.3% (inactive),6.01% (inactive),81.3%,87.3%,-0.26% (inactive),4% (inactive),-5.51% (inactive),1.4% (inactive),-0.71% (inactive),101% (inactive),105% (inactive),-0.445% (inactive),5.79% (inactive)
CCOC(=O)C(C)(C)Sc1nc2c(cnn2-c2ccc(Cl)cc2)c(=O)[nH]1,76%,91% (inactive),76% (inactive),64.4% (inactive),81.9% (inactive),-3.56% (inactive),85.4%,81.9%,-2.05% (inactive),2.5% (inactive),-5.47% (inactive),-0.62% (inactive),-2.17% (inactive),91.9% (inactive),78.2% (inactive),1.89% (inactive),6.14% (inactive)
CCCCCOc1ccc(C2NC(=O)NC2=O)cc1 (stereo not given),97%,109% (inactive),97% (inactive),102% (inactive),106% (inactive),18.2% (inactive),88.1%,106%,-4.93% (inactive),-3.5% (inactive),-7.17% (inactive),-19.9% (inactive),-1.63% (inactive),101% (inactive),94.5% (inactive),0.245% (inactive),1.57% (inactive)
COc1cccc(-c2nnc(NC(C)=O)o2)c1,93.5%,99.5% (inactive),93.5% (inactive),103% (inactive),98.8% (inactive),7.19% (inactive),91.6%,98.8%,-5.47% (inactive),-4.33% (inactive),-0.545% (inactive),1.75% (inactive),-1% (inactive),101% (inactive),105% (inactive),1.76% (inactive),1.45% (inactive)
Cc1nn(C(=O)c2ccc3c(c2)OCO3)c(N)c1-c1ccccc1,102%,95% (inactive),102% (inactive),98.3% (inactive),94.2% (inactive),9.75% (inactive),84.5%,94.2%,-1.47% (inactive),2.13% (inactive),3.15% (inactive),5.03% (inactive),-2.76% (inactive),99.2% (inactive),98.2% (inactive),0.585% (inactive),1.02% (inactive)
C=CCSc1nc2sc(C)c(C)c2c(=O)[nH]1,97.5%,107% (inactive),97.5% (inactive),83.3% (inactive),90.7% (inactive),9.9% (inactive),80.8%,90.7%,-5.87% (inactive),-10.3% (inactive),-7.21% (inactive),-12.2% (inactive),0.97% (inactive),109% (inactive),89% (inactive),1.19% (inactive),4.66% (inactive)
Cc1nc2sc(C(c3cccs3)N3CCOCC3)c(O)n2n1 (stereo not given),90%,100% (inactive),90% (inactive),94.8% (inactive),88.6% (inactive),-4.79% (inactive),93.4%,88.6%,-7.73% (inactive),-0.83% (inactive),-7.23% (inactive),-11.9% (inactive),-0.31% (inactive),107% (inactive),94.2% (inactive),1.54% (inactive),1.99% (inactive)
COc1cc(C(=O)N2c3ccccc3CC2C)cc(OC)c1OC (stereo not given),102%,81.5% (inactive),102% (inactive),88.8% (inactive),81.8% (inactive),-9.55% (inactive),91.3%,81.8%,-4.59% (inactive),-3.33% (inactive),-3.11% (inactive),-16.6% (inactive),-4.64% (inactive),87.4% (inactive),83.8% (inactive),0.67% (inactive),6.34% (inactive)
CCOc1ccccc1N1Cc2cc(C)c(C)cc2C1,92.5%,104% (inactive),92.5% (inactive),90.4% (inactive),88.1% (inactive),-9.66% (inactive),97.7%,88.1%,-6.27% (inactive),-0.83% (inactive),-16.8% (inactive),-12.1% (inactive),-2.58% (inactive),63.6% (inactive),59.3% (inactive),2.19% (inactive),2.05% (inactive)
Cc1ccc(CSc2nc3c(c(=O)[nH]2)CCC3)cc1,86.5%,91.5% (inactive),86.5% (inactive),79.7% (inactive),93.1% (inactive),17.8% (inactive),75.2%,93.1%,-0.13% (inactive),2.67% (inactive),-9.96% (inactive),-26.7% (inactive),-0.74% (inactive),105% (inactive),92.9% (inactive),3% (inactive),3.47% (inactive)
COC1CCCCC1Nc1cccc(SC)c1 (stereo not given),100%,112% (inactive),100% (inactive),104% (inactive),88.3% (inactive),10.6% (inactive),77.7%,88.3%,-3.25% (inactive),-3% (inactive),-1.82% (inactive),-18.4% (inactive),-3.29% (inactive),80.6% (inactive),75.1% (inactive),1.83% (inactive),7.2% (inactive)
CCOc1ccc(N(C(C)C(=O)NC2CCCCCC2)S(C)(=O)=O)cc1 (stereo not given),90.5%,98.5% (inactive),90.5% (inactive),101% (inactive),94.1% (inactive),1.44% (inactive),92.7%,94.1%,-2.69% (inactive),-3.83% (inactive),-1.18% (inactive),-21% (inactive),-2.2% (inactive),100% (inactive),90.6% (inactive),2.62% (inactive),6.94% (inactive)
Cc1ccc(-c2nc3cc(NC(=O)C(C)C)ccc3o2)cc1,87%,112% (inactive),87% (inactive),73.5% (inactive),82.4% (inactive),-1.22% (inactive),83.6%,82.4%,-1.92% (inactive),-10.3% (inactive),-11.2% (inactive),-21.9% (inactive),-5.7% (inactive),82.6% (inactive),73.5% (inactive),3.04% (inactive),5.12% (inactive)
CCOC(=O)CN1CC23C=CC(O2)C(C(=O)Nc2ccc(OCC)cc2)C3C1=O (stereo not given),100%,96% (inactive),100% (inactive),102% (inactive),96.4% (inactive),7.16% (inactive),89.2%,96.4%,-4.53% (inactive),0.49% (inactive),17% (inactive),13.4% (inactive),-0.57% (inactive),112% (inactive),105% (inactive),2.22% (inactive),0.21% (inactive)
O=C(NC1CCCCCC1)c1c(F)c(F)c(F)c(F)c1F,76.5%,92% (inactive),76.5% (inactive),78.9% (inactive),101% (inactive),15.7% (inactive),85.2%,101%,0.26% (inactive),-8.67% (inactive),4.54% (inactive),7.52% (inactive),-3.82% (inactive),91.8% (inactive),93.5% (inactive),1.01% (inactive),-1.79% (inactive)
COc1ccccc1-c1nnc(SCC(=O)NC2CCCCC2)o1,83%,72.5% (inactive),83% (inactive),89.7% (inactive),87.8% (inactive),-0.34% (inactive),88.2%,87.8%,6.13% (inactive),1.31% (inactive),1.35% (inactive),10.7% (inactive),-3.27% (inactive),94.6% (inactive),94.5% (inactive),-0.42% (inactive),3.73% (inactive)
Nc1cc(N)cc(-c2nc3ccccc3o2)c1,100%,106% (inactive),100% (inactive),87.3% (inactive),93.7% (inactive),19.1% (inactive),74.7%,93.7%,-2.4% (inactive),3.17% (inactive),1.61% (inactive),6.39% (inactive),-0.39% (inactive),100% (inactive),95.4% (inactive),2.14% (inactive),0.61% (inactive)
Cc1cc2nc(-c3ccco3)cc(C(F)(F)F)n2n1,93.5%,90% (inactive),93.5% (inactive),102% (inactive),93.3% (inactive),6.71% (inactive),86.6%,93.3%,1.28% (inactive),8.17% (inactive),-17.4% (inactive),-8.99% (inactive),1.14% (inactive),105% (inactive),105% (inactive),1.89% (inactive),2.83% (inactive)
CC1CCCCN1CCNC(=O)C1CCN(S(=O)(=O)c2cccc3cccnc23)CC1 (stereo not given),97%,96.5% (inactive),97% (inactive),112% (inactive),100% (inactive),4.43% (inactive),95.8%,100%,-2.53% (inactive),-2.46% (inactive),8.94% (inactive),-2.71% (inactive),-3.57% (inactive),101% (inactive),97.9% (inactive),2.46% (inactive),6.99% (inactive)
